{
  "source": "PubChem BioAssay (NCATS)",
  "note": "Inconclusive results are not listed. A call without a number means that no potency is given here. Calls of active or inactive are those of the source. Calls follow the shape of the dose curve; as a rule, active = well fitted cell-killing curve with a large enough effect; inconclusive = small, poorly fitted or top-dose-only effect, or effect the other way; inactive = flat fitted curve, though single readings scatter. Potency is read from the fitted curve at half-maximal effect.",
  "data": [
    {"system": "PA-1", "assay": "Primary qHTS to identify gynecologic anti-cancer compounds using libraries of approved drugs and bioactive compounds (AID 1345084); also: nearly all actives have a fitted effect of over 55% in size", "conditions": "Gynecologic cancer cell panel viability, ATPlite luminescence, 48 h; series mostly up to 57.5 µM", "in_short": "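Five-point cytotoxicity, 48 h drug exposure at 37 C, 5% CO2, on cells seeded 16 h beforehand. ATP content read by ATPlite luminescence.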", "values": [
      {"smiles": "CCCCCCCCCCOCC(O)CN", "note": "(configuration not stated)", "Potency": "inactive"},
      {"smiles": "CCN(CC)CCOC(=O)C(c1ccccc1)C1CCCCC1", "note": "(configuration not stated)", "Potency": "inactive"},
      {"smiles": "CC(O)(P(=O)(O)O)P(=O)(O)O", "Potency": "inactive"},
      {"smiles": "CCCCOc1ccc(C(=O)CCN2CCCCC2)cc1", "Potency": "inactive"},
      {"smiles": "Clc1ccc2c(c1)CCc1cccnc1C2=C1CCNCC1", "Potency": "inactive"},
      {"smiles": "CCCOC(C(=O)OC1CCN(C)CC1)(c1ccccc1)c1ccccc1", "Potency": "inactive"},
      {"smiles": "C[C@H]1C[C@H]2[C@@H]3CCC4=CC(=O)C=C[C@]4(C)[C@@]3(Cl)[C@@H](O)C[C@]2(C)[C@@]1(O)C(=O)CO", "Potency": "inactive"},
      {"smiles": "O=C(COc1ccc(Cl)cc1)N1CCN(Cc2ccc3c(c2)OCO3)CC1", "Potency": "inactive"},
      {"smiles": "CC1=C(C(=O)OC(C)C)C(c2cccc([N+](=O)[O-])c2)C(C(=O)OC2CN(C(c3ccccc3)c3ccccc3)C2)=C(N)N1", "note": "(configuration not stated)", "Potency": "inactive"},
      {"smiles": "COc1cc2c(cc1OC)C(C(C(=O)N(CCc1ccc(OC)c(OC)c1OC)CCc1ccc(OC)c(OC)c1OC)c1ccccc1)=NCC2", "note": "(configuration not stated)", "Potency": "inactive"},
      {"smiles": "COCc1c(C(C)C)nc(C(C)C)c(/C=C/[C@@H](O)C[C@@H](O)CC(=O)O)c1-c1ccc(F)cc1", "Potency": "2.82 µM (active)"},
      {"smiles": "c1ccc(CNCCNCc2ccccc2)cc1", "Potency": "inactive"},
      {"smiles": "C=C1C[C@H]2[C@@H]3C=C(C)C4=CC(=O)CC[C@]4(C)[C@H]3CC[C@]2(C)[C@@]1(OC(C)=O)C(C)=O", "Potency": "inactive"},
      {"smiles": "CCN(CCCc1ccccc1)CCCc1ccccc1", "Potency": "inactive"},
      {"smiles": "O=C(CCN1CCC(c2ccccc2)C1)c1ccc2c(c1)OCCO2", "note": "(configuration not stated)", "Potency": "inactive"},
      {"smiles": "CN(C)CC/C=C1\\c2ccccc2Sc2ccc(Cl)cc21", "Potency": "inactive"},
      {"smiles": "COc1cccc(CCc2ccccc2OCC(CN(C)C)OC(=O)CCC(=O)O)c1", "note": "(configuration not stated)", "Potency": "inactive"}
    ]}
  ]
}
